Laboratory results reported in PMC5540273 (PLoS ONE, 2017).

Legend:
Details in all cases: concentration: 1 μM, replicates: in singlicate; n = 1
[1] = tested on: ADCK4
[2] = tested on: AKT1
[3] = tested on: AKT2
[4] = tested on: AKT3
[5] = tested on: ALK
[6] = tested on: T1, AMPK-alpha1
T1 construct: gene PRKAA1

[7] = tested on: T2, AMPK-alpha2
T2 construct: gene PRKAA2

[8] = tested on: ANKK1
[9] = tested on: T3, ARK5
T3 construct: gene NUAK1

[10] = tested on: T4, ASK1
T4 construct: gene MAP3K5

[11] = tested on: T5, ASK2
T5 construct: gene MAP3K6

[12] = tested on: AURKA
[13] = tested on: AURKB
[14] = tested on: AURKC
[15] = tested on: AXL
[16] = tested on: T6, BIKE
T6 construct: gene BMP2K

[17] = tested on: BLK
[18] = tested on: BMPR1A
[19] = tested on: BMPR1B
[20] = tested on: BMPR2
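Note: KINOMEscan kinase panel screen.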

SMILES	%Inh [1]	%Inh [2]	%Inh [3]	%Inh [4]	%Inh [5]	%Inh [6]	%Inh [7]	%Inh [8]	%Inh [9]	%Inh [10]	%Inh [11]	%Inh [12]	%Inh [13]	%Inh [14]	%Inh [15]	%Inh [16]	%Inh [17]	%Inh [18]	%Inh [19]	%Inh [20]
COc1ccc(C2=C(Nc3cccc(O)c3)C(=O)NC2=O)cc1 [SB-390766]	9%	0%	12%	0%	73%	100%	10%	32%	0%	35%	7%	13%	33%	0%	35%	0%	0%	0%	0%	24%
CCOc1nccc(-c2c(-c3ccc(F)cc3)ncn2C2CCNCC2)n1 [SB-249175]	8%	0%	0%	16%	52%	1%	5%	0%	7%	0%	0%	52%	59%	15%	54%	0%	0%	100%	20%	26%
CN(C)CCNS(=O)(=O)c1ccc(-c2ccnc3[nH]ccc23)cc1 [GSK977620]	0%	57%	18%	75%	50%	53%	43%	0%	39%	0%	23%	2%	57%	85%	93.1%	82%	6%	0%	0%	0%
COc1cc(Nc2ccnc3cc(-c4ccncc4)ccc23)cc(OC)c1OC.Cl [GW494610]	14%	0%	10%	0%	29%	5%	32%	0%	12%	0%	0%	0%	82%	27%	31%	0%	94.9%	62%	99%	10%
Cc1ccc(O)cc1Nc1ccnc2ccc(C(C)(C)C)cc12 [GW856805]	88%	27%	29%	18%	44%	8%	19%	7%	0%	1%	32%	30%	36%	24%	42%	9%	95.1%	16%	79%	33%
CN1CCN(Cc2ccc(NC(=O)Nc3ccc(N(C)c4ccnc(Nc5ccc(CS(C)(=O)=O)cc5)n4)cc3)cc2)CC1.Cl [GW827654]	34%	0%	0%	0%	47%	34%	34%	80%	8%	0%	4%	99.9%	99.7%	98.5%	99.3%	93.2%	94.1%	44%	96.2%	87%
COC(=O)Nc1nc2ccc(Oc3ccc(CC(=O)Nc4cc(C(F)(F)F)ccc4F)cc3)cc2[nH]1 [GW680903]	42%	0%	0%	0%	36%	0%	0%	1%	7%	3%	0%	0%	60%	52%	23%	3%	32%	6%	0%	1%
COc1cccc(NC(=O)NCCNc2ccnc(Nc3ccc(F)cc3)n2)c1 [GSK1379879]	41%	0%	0%	0%	36%	0%	0%	14%	16%	20%	0%	19%	40%	45%	3%	14%	18%	0%	0%	5%
COC(=O)Nc1nc2ccc(Oc3ccc(NC(=O)Nc4cc(C(F)(F)F)ccc4F)cc3)cc2[nH]1.Cl [GW654607]	54%	0%	100%	0%	18%	19%	15%	13%	9%	12%	15%	0%	92.3%	42%	97.3%	10%	67%	18%	0%	0%
O=C(Nc1n[nH]c2nc(-c3cccc(O)c3)ccc12)C1CC1 [SB-711805]	0%	0%	0%	4%	0%	0%	0%	0%	0%	0%	0%	9%	19%	23%	12%	34%	0%	8%	86%	34%
O=C(Nc1n[nH]c2nc(-c3ccccc3)ccc12)C1CC1 [SB-708999]	12%	14%	9%	0%	3%	17%	12%	63%	8%	18%	32%	22%	15%	8%	0%	40%	0%	0%	6%	10%
Cn1cc(-c2cnc(N)c3c(-c4ccc5c(c4)CCN5C(=O)Cc4ccccc4)csc23)cn1 [GSK2593074]	0%	14%	0%	8%	0%	17%	0%	0%	3%	21%	17%	24%	97.8%	92.2%	95.9%	0%	93%	1%	6%	6%
CC(C)c1nc(-c2ccc(F)c(NS(=O)(=O)c3c(F)cccc3F)c2)c(-c2ccnc(Nc3ccc(N4CCOCC4)nc3)n2)s1 [GSK1804250]	88%	0%	13%	2%	26%	59%	69%	23%	21%	0%	25%	11%	29%	88%	82%	44%	99.5%	40%	99.7%	1%
CCn1c(-c2nonc2N)nc2c(-c3ccccc3)ncc(OCCCN)c21.O=C(O)C(F)(F)F.O=C(O)C(F)(F)F [GSK260205]	26%	72%	75%	74%	25%	0%	0%	0%	0%	0%	0%	0%	36%	0%	0%	8%	20%	0%	0%	2%
Nc1ncc(-c2ccc3nccc(-c4ccncc4)c3c2)cc1S(=O)(=O)N1CCCCC1 [GSK1693850]	33%	0%	1%	0%	22%	0%	1%	35%	0%	14%	0%	59%	31%	35%	52%	14%	0%	0%	0%	0%
N#CC1(c2cccc(C(=O)Nc3cccc(Oc4ccc5nc(NC(=O)C6CC6)sc5n4)c3)c2)CC1	2%	27%	6%	0%	15%	17%	27%	0%	0%	0%	3%	0%	57%	48%	62%	1%	95.2%	0%	0%	0%
O=C(Nc1c(F)cccc1F)c1cc(C(=O)c2ccccc2F)c[nH]1 [GSK1326180]	20%	0%	0%	0%	33%	0%	0%	2%	0%	8%	0%	0%	0%	0%	24%	0%	0%	6%	0%	1%
